Data on four compounds can be found in PubChem BioAssay (NCATS).

Where “and” joins values, the source holds several entries; their conditions need not be identical. Equal entries are not always repeated. Records with an inconclusive call do not appear. Calls of active or inactive are those of the source. Unless noted, the call rests on the fitted dose curve; in most records, active means well fitted curve in the direction sought with a large enough effect; inconclusive means small, poorly fitted or top-dose-only effect, or another doubt; inactive means no such curve, though single readings can be large; an effect the other way counts as inactive or inconclusive.

Assay [1] is described as follows: AP1 Signaling Pathway (AID 357; active means well fitted curve in either direction with a large enough effect, not every such curve was filed as active;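 further: ME-180 reporter cells stimulated with EGF at its EC50 level; on the % scale 0 is the no-effect control and ±100 the full control effect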). To be noted: ME-180 AP-1-bla reporter, EGF-induced, beta-lactamase ratio, 5 h. The method, boiled down:
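Cells are seeded overnight, exposed to compound titrations and an EC50 level of EGF for 5 hours at 37 °C, then loaded with CCF4 dye for 2.5 hours. Beta-lactamase activity under the AP-1 element is read as a blue/green ratio.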

Assay [2] concerns the target Cytochrome P450 1A2 (Homo sapiens) (UniProt P05177). Nature of the assay: p450-cyp1a2 (AID 410; calls by dose curve; further: potency means the concentration at half of the fitted maximal effect;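 on activity change, negative = inhibition: -100% = full effect of reference inhibitor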). The method, boiled down:
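O-Demethylation of luciferin 6' methyl ether by human CYP1A2 is monitored as luciferase luminescence. Substrate sits at Km (100uM); enzyme is 20nM. Values are scaled to 57 uM furafylline as maximal inhibition.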

The nature of assay [3]: NFAT Signaling Pathway (AID 444; active means well fitted curve in either direction with a large enough effect, not every such curve was filed as active;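 further: carbachol stimulus at about its EC50 of 1 µM final; on the % scale 0 is the no-effect control and ±100 the full control effect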). To be noted: Jurkat NFAT-bla M1, carbachol, beta-lactamase ratio, 5 h. Summed up:
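Jurkat cells carrying an NFAT-driven β-lactamase reporter and co-transfected muscarinic M1 receptor were treated with compound plus carbachol (1 uM final, an EC50 level) for 5 h at 37 °C. CCF4 loading followed for 1 h at RT; 460/530 nm ratio gave %activity.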

The nature of assay [4]: Stat Signaling Pathway (AID 446; active means well fitted curve in either direction with a large enough effect, not every such curve was filed as active;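 further: ME-180 cervical cancer cells given 40 pM IL-6 alongside compound; SIE-controlled beta-lactamase reporter measured as 460/530 nm FRET emission ratio; on the % scale 0 is the no-effect control and ±100 the full control effect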). To be noted: ME-180 (cervical carcinoma) SIE beta-lactamase reporter, IL-6 stimulated, 5 h. The method, boiled down:
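Normalization used AC90 stimulation (300 pM IL-6) and AC90 inhibition (125 nM pan-JAK inhibitor at 40 pM IL-6). The underlying signal is SIE-driven beta-lactamase in ME-180 cells after 5 h IL-6 exposure with compound.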

Assay [5] has as its target Glucocorticoid receptor (Homo sapiens) (UniProt P04150). Nature of the assay: GR-GFP Redistribution (AID 450;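 active means compounds whose dose series gives a full or clear partial fitted curve of increased nuclear translocation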; further: potency means the concentration at half of the fitted maximal effect). To be noted: U2OS GR-GFP nuclear translocation, laser cytometry, 2 h.
Assay [6] has the same target. Nature of the assay: GR-EFC Redistribution (AID 451; calls by dose curve; further: potency means the concentration at half of the fitted maximal effect). To be noted: CHO-K1 GR-EFC translocation, beta-gal luminescence, 2 h. The method, boiled down: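 CHO-K1 cells stably expressing nuclear-localized β-gal enzyme acceptor and GR fused C-terminally to the enzyme donor fragment; ligand-driven nuclear translocation restores β-gal by complementation. Compounds titrated up to 46 uM final, 2 h at 37 °C; luminescence read.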

In assay [7] the target is Mitogen-activated protein kinase 10 (Mus musculus) (UniProt Q61831). Nature of the assay: JNK3 AlphaScreen Assay (AID 530; active means well fitted curve in either direction with a large enough effect, not every such curve was filed as active;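 further: kinase came from lysate of stimulated human HepG2 cells; signal reports phosphorylation of biotinylated GST-cJun 1-79 at Ser73 with 10 µM ATP; on the % scale 0 is the no-effect control and ±100 the full control effect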). The method, boiled down: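 Phosphorylation of biotinylated GST-cJun(1-79) at Ser73 is measured by AlphaScreen proximity luminescence. Enzyme is JNK3 in HepG2 lysates activated with interleukin-1beta and tumor necrosis factor alpha; ATP is 10 uM final.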
(Bead proximity is the source of the signal in Alpha formats.)

In assay [8] the target is 3',5'-cyclic-AMP phosphodiesterase 4B (Homo sapiens) (UniProt Q07343). Nature of the assay: qHTS Assay for Inhibitors of PDE-IV (AID 607; active means well fitted activation curve with a large enough effect in the main read-out, with a control signal flat, not every such curve was filed as active; further: % of control where 0% means no effect). Summed up:
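HEK293 ACTOne cells with CNG channel (1000/well), endogenous PDE4; membrane potential dye, compounds up to 22.9 uM final. Fluorescence Ex 535/Em 590; RO 20-1724 (100 uM final) as reference.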
In general terms: qHTS replaces the single test concentration by a dilution series.

Assay [9] can be described thus: qHTS Assay for Lipid Storage Modulators (AID 1519; calls by dose curve). To be noted: Drosophila S3 cells, BODIPY lipid droplet/cell ratio, laser cytometry, cells loaded with oleic acid; for activity change, negative = inhibition: at 25.7 µM (top of the series). Summed up:
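Cells seeded at 5,000 per well were treated with compounds over a concentration series and loaded with oleic acid (400 uM, as added). Lipid droplet fluorescence (488 nm excitation, 500-530 nm channel) was read by laser-scanning cytometry and normalized to 20 uM Triacsin C.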

In assay [10] the target is ATP-dependent 6-phosphofructokinase (Trypanosoma brucei brucei) (UniProt O15648). Nature of the assay: qHTS Assay to Find Inhibitors of T. brucei phosphofructokinase: hit validation (AID 492961). Summed up:
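Percent activity derived from corrected luminescence, normalized between 0x and 1x enzyme controls, then fitted to concentration-response curves. Conditions: 1.25 nM PFK, 0.1 mM ATP, 0.5 mM F6P, 45 min RT.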

Assay [11] has as its target Ubiquitin carboxyl-terminal hydrolase 1 (Homo sapiens) (UniProt O94782). Nature of the assay: Inhibitors of USP1/UAF1: Pilot qHTS (AID 504865).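 Further: rhodamine fluorescence freed from ubiquitin-rhodamine substrate followed over time; top concentration of the series differs between compounds; on the % scale 0 is the no-effect control and ±100 the full control effect; nearly all actives have a fitted effect of over 35% in size.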 The method, boiled down:
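USP1/UAF1 complex at 1 nM preincubated 15 min at room temperature with compound, then Ub-Rho substrate added at 150 nM final. Fluorescence (480/540 nm) read kinetically in 50 mM HEPES pH 7.8, 0.5 mM EDTA, 1 mM TCEP, 0.1 mg/ml BSA, 0.01% Tween-20.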

In assay [12] the target is Luciferin 4-monooxygenase (Photinus pyralis) (UniProt P08659). Nature of the assay: Biochemical firefly luciferase enzyme assay for NPC (AID 624030).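 Further: purified P. pyralis luciferase at 10 nM with luciferin and ATP substrate; 0% = DMSO and -100% = full luciferase inhibition by PTC124 control; nearly all actives have a fitted effect of over 70% in size.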 Summed up:
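Counter-screen for direct inhibition of the luciferase enzyme by approved-drug library compounds, run at 10 nM enzyme in 50 mM Tris acetate (final). Luminescence was read within 5 min of enzyme-buffer addition and normalized to PTC124 versus DMSO (0%).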

Assay [13] in a line: qHTS profiling for inhibitors of Plasmodium falciparum proliferation (AID 504749).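 Further: 0% = DMSO vehicle and full inhibition = artemisinin control; nearly all actives have a fitted effect of over 60% in size.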 To be noted: P. falciparum in erythrocytes, SYBR Green DNA, 72 h. Summed up: (§1)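 Quantitative HTS: compounds pinned into medium, infected erythrocytes added (0.3% parasitemia, 2.5% hematocrit), 72 h culture at 37 C under 5% CO2. Saponin/Triton lysis with SYBR Green I, overnight RT, then fluorescence read.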

The subject of the next assay is AS120. Described as above. To be noted: P. falciparum in erythrocytes, SYBR Green DNA, 72 h; series mostly up to 28.7 µM. The method, boiled down:
as §1

For the next assay, the system named is CP201. The description is as above. To be noted: P. falciparum in erythrocytes, SYBR Green DNA, 72 h; series mostly up to 12.8 µM. The method, boiled down: as §1
A further assay has as its system CP238. Described as above. Conditions: P. falciparum in erythrocytes, SYBR Green DNA, 72 h; series mostly up to 12.8 µM. The method, boiled down:
as §1

Another assay concerns CP262. The description is as above. Conditions: P. falciparum in erythrocytes, SYBR Green DNA, 72 h; series mostly up to 12.8 µM. The method, boiled down:
as §1

In the next assay the test system is CP265. The description is as above. To be noted: P. falciparum in erythrocytes, SYBR Green DNA, 72 h; series mostly up to 12.8 µM. The method, boiled down: as §1
A further assay concerns FAB9. The description is as above. Conditions: P. falciparum in erythrocytes, SYBR Green DNA, 72 h; series mostly up to 12.8 µM. Summed up: as §1
In a further assay the test system is JCK. Described as above. Conditions: P. falciparum in erythrocytes, SYBR Green DNA, 72 h; series mostly up to 12.8 µM. Summed up: as §1
Setting [14] is: at 7.69 µM (top of the series) unless noted.
Where [15] appears, read: measured here: cell count channel max response.
Where [16] appears, read: measured here: lipid channel max response.
[17] abbreviates: at 12.8 µM (top of the series), parasite line A.
[18] abbreviates: at 12.8 µM (top of the series), parasite line B.

Glucocorticoid receptor (Homo sapiens), sequence (P04150 whole entry, looked up, the tested form may be a part): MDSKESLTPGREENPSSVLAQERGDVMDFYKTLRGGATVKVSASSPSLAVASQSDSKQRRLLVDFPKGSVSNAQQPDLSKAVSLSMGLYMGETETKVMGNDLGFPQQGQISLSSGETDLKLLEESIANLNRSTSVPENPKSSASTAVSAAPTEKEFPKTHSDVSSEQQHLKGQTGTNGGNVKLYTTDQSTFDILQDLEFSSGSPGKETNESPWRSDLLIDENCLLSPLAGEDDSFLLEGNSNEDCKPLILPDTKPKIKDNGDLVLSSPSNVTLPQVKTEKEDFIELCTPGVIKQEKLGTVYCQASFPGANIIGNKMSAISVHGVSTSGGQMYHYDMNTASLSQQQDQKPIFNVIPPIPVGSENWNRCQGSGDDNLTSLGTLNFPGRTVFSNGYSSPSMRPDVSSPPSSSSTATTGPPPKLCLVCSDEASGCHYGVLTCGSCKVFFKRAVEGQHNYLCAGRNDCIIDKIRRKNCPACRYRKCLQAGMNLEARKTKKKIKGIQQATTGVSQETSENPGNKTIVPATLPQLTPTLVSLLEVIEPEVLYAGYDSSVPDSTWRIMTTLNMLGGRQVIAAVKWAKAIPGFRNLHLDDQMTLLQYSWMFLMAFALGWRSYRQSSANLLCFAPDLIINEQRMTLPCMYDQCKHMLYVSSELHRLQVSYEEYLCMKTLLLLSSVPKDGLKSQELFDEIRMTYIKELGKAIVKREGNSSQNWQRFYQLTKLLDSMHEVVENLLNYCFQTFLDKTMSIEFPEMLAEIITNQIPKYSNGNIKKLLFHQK
3',5'-cyclic-AMP phosphodiesterase 4B (Homo sapiens), sequence (Q07343 whole entry, looked up): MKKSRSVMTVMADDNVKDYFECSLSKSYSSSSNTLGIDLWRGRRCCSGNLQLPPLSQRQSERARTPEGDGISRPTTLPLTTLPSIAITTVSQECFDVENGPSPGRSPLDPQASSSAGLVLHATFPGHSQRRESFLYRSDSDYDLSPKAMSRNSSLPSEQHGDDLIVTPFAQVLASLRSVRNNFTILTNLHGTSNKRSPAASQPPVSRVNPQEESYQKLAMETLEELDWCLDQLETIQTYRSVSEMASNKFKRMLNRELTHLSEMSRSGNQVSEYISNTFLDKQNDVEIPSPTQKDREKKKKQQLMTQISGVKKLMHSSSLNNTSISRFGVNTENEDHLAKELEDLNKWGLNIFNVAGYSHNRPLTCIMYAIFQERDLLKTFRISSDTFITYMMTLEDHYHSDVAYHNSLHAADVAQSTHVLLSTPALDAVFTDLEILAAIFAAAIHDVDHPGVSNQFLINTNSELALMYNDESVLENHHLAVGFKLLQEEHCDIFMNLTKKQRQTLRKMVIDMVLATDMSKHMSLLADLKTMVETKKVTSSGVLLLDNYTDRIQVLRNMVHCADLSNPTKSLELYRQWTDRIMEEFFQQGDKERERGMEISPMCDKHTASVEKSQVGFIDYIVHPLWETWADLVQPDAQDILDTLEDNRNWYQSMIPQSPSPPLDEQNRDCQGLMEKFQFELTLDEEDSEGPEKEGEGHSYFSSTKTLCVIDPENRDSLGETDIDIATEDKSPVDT
ATP-dependent 6-phosphofructokinase (Trypanosoma brucei brucei), sequence (O15648 whole entry, looked up): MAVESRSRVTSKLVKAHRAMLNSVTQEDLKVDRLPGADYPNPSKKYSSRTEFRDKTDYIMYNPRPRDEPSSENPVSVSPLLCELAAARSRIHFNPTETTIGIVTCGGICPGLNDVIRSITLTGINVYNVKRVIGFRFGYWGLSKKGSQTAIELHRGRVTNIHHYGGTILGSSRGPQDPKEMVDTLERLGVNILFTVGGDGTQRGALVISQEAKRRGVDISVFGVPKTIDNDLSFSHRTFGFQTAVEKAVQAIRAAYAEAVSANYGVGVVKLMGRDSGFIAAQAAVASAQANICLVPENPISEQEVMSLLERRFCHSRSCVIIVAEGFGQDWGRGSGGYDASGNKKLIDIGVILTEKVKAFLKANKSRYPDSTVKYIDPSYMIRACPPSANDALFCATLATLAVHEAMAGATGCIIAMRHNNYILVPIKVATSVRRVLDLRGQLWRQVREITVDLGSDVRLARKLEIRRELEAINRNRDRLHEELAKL
Luciferin 4-monooxygenase (Photinus pyralis), sequence (P08659 whole entry, looked up): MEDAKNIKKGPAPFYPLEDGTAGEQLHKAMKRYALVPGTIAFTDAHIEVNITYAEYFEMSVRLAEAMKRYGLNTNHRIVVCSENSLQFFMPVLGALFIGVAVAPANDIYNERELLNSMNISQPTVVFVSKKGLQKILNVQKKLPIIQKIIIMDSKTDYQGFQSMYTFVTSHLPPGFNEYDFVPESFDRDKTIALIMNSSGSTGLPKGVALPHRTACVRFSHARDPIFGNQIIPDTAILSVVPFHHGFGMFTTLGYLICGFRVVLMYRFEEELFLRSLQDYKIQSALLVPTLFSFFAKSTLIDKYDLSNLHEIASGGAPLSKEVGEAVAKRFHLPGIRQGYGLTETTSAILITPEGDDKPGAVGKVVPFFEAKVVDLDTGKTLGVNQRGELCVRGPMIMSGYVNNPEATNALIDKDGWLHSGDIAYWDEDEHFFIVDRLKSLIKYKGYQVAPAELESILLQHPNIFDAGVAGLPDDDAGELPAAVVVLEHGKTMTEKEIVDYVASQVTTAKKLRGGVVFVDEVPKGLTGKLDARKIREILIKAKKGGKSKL
Ubiquitin carboxyl-terminal hydrolase 1 (Homo sapiens), sequence (O94782 whole entry, looked up): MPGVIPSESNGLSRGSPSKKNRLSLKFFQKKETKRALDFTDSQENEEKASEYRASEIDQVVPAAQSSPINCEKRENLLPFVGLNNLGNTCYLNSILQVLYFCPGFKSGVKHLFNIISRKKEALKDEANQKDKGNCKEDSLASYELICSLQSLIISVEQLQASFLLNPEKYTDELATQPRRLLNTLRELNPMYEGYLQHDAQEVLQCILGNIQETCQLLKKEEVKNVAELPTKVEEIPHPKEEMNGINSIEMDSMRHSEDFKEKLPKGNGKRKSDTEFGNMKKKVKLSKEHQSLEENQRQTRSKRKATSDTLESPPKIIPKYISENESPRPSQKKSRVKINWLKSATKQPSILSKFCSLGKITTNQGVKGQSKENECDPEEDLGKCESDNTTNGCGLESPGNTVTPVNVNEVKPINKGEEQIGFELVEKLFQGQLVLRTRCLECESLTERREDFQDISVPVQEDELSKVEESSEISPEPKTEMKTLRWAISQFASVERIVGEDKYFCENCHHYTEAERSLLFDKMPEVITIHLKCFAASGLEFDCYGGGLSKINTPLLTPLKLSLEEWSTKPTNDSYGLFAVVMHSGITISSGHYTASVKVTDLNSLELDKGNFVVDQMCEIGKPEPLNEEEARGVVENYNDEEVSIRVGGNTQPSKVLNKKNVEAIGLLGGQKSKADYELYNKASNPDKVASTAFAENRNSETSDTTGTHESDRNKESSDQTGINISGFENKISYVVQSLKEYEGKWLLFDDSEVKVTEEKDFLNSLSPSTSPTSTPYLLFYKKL
Cytochrome P450 1A2 (Homo sapiens), sequence (P05177 whole entry, looked up): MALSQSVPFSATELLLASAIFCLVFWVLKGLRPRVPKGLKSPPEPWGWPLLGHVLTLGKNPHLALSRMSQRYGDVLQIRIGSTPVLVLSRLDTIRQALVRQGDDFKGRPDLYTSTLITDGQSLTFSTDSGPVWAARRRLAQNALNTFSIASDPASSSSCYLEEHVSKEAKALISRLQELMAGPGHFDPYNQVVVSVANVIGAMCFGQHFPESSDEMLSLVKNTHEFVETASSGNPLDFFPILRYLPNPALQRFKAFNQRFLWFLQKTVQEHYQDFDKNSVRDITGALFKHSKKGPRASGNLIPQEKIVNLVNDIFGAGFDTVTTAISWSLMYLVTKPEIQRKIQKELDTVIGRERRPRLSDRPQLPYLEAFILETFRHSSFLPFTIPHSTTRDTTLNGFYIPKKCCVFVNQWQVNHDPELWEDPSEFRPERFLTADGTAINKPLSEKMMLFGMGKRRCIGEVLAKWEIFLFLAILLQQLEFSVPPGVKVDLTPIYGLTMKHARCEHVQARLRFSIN

For the compound `CN(N=O)C(=O)N[C@H]1[C@@H](O)[C@H](O)[C@H](CO)O[C@@H]1O`, the activity change, negative = inhibition is 22% [at 17.2 µM] (inactive) in assay [1] (setting [14]), 5.2% [at 17.2 µM] (inactive) in assay [3] (setting [14]) and -1.88% (inactive) in assay [9]. The Potency result (in [2]; in assay [7]; in [8]; in [11]; with AS120; in the assay on CP201) was “inactive” throughout. Moreover, the Potency result in the assay with CP238, in the assay with CP262, in the assay with CP265, in the assay with FAB9 and with JCK was “inactive” in each case. The activity, negative = inhibition was -4.53% [at 17.2 µM] (inactive) in assay [4] (setting [14]), 2.49% (inactive) in assay [13] (setting [17]) and 8.62% (inactive) in assay [13] (setting [18]). For the same compound, the Potency in assay [5] and in [6] was > 20.6 µM (inactive) in each case. Besides, the max response is -12.1% in [9] (setting [15]) and -12.9% in assay [9] (setting [16]). Further, the compound was classed as inactive in assay [10] and in assay [12].

Consider `O=c1[nH]c(=O)n([C@@H]2C[C@H](O)[C@H](CO)O2)cc1I`, for which the activity change, negative = inhibition in [1] (setting [14]) was 9.17% [at 17.2 µM] (inactive); in [3] (setting [14]), 8.3% [at 17.2 µM] (inactive); in assay [9] it was -3.3% (inactive). Also, the Potency entry (in assay [2]; in [7]; in assay [11]; with AS120; with CP201; in the assay on CP238) was “inactive” throughout. The Potency result with CP262, with CP265, in the assay on FAB9 and with JCK was “inactive” throughout. Also, the values for the activity, negative = inhibition in assay [4] (setting [14]), in assay [13] (setting [17]) and in [13] (setting [18]) were 11.4% [at 17.2 µM] (inactive), -1.96% (inactive) and 14.3% (inactive), respectively. Further, the Potency in assay [5] and in [6] was > 20.6 µM (inactive) throughout. Besides, the max response in assay [9] (setting [15]) was 2.86%; in assay [9] (setting [16]), 1.83%. Moreover, the result in assay [10] and in assay [12] was inactive.

Turning to `COCCc1ccc(OC[C@H](O)CNC(C)C)cc1`, the activity change, negative = inhibition in assay [1] (at 17.2 µM (top of the series)) was 15.8% (inactive); in [1] (at 38 µM (top of the series)), 13.6% (inactive); in [3] (at 17.2 µM (top of the series)), 1.88% (inactive); in [3] (at 38 µM (top of the series)), -1.17% (inactive); in [9], 1.2% (inactive). Also, the activity, negative = inhibition in [4] (at 17.2 µM (top of the series)) was -1.97% (inactive); in [4] (at 38 µM (top of the series)) it was 13.4% (inactive); in assay [13] (at 28.7 µM (top of the series), parasite line A) it was 13.1% (inactive); in assay [13] (at 28.7 µM (top of the series), parasite line B), 3.39% (inactive). The Potency in [5] was > 46 µM (inactive) and > 20.6 µM (inactive); in assay [6] it was > 46 µM (inactive) and > 20.6 µM (inactive). The Potency result (in [7]; in assay [8]; in assay [11]; with AS120; in the assay on CP201; in the assay on CP238) was “inactive” throughout. In addition, the Potency entry with CP262, in the assay with CP265, in the assay on FAB9 and in the assay with JCK was “inactive” in each case. The figures for the max response in [9] (setting [15]) and in assay [9] (setting [16]) were 10.9% and 11.2%, respectively. Besides, the outcome in [10] and in [12] was inactive.

Take `COc1c2ccoc2nc2c(OC)c(OC[C@H](O)C(C)(C)O)ccc12`: the activity change, negative = inhibition in assay [1] (setting [14]) was 1.86% [at 17.2 µM] (inactive); in assay [3] (setting [14]), 15.7% [at 17.2 µM] (inactive); in assay [9], -1.84% (inactive). In addition, the Potency in assay [2] was 10 µM (active) and 25.1 µM (active); in assay [5], > 20.6 µM (inactive) and > 46 µM (inactive); in [6] it was > 20.6 µM (inactive) and > 46 µM (inactive). Also, the activity, negative = inhibition in assay [4] (setting [14]) is -10.7% [at 17.2 µM] (inactive). Further, the Potency entry in assay [7], in assay [8] and in [11] was “inactive” each time. The max response is -8.76% in assay [9] (setting [15]) and -11% in [9] (setting [16]).
